# Measured values as given in the supplement of paper PMC8728848.
# The full list was thinned out, with the strongest signals kept by preference.
# B1: OGAA (protein)
# chain: MVQKESQATLEERESELSSNPAASAGASLEPPAAPAPGEDNPAGAGGAAVAGAAGGARRFLCGVVEGFYGRPWVMEQRKELFRRLQKWELNTYLYAPKDDYKHRMFWREMYSVEEAEQLMTLISAAREYEIEFIYAISPGLDITFSNPKEVSTLKRKLDQVSQFGCRSFALLFADIDHNMCAADKEVFSSFAHAQVSITNEIYQYLGEPETFLFCPTEYCGTFCYPNVSQSPYLRTVGEKLLPGIEVLWTGPKVVSKEIPVESIEEVSKIIKRAPVIWDNIHANDYDQKRLFLGPYKGRSTELIPRLKGVLTNPNCEFEANYVAIHTLATWYKSNMNGVRKDVVMTDSEDSTVSIQIKLENEGSDEDIETDVLYSPQMALKLALTEWLQEFGVPHQY
# Columns and labels:
# Assay in all cases: glycan array binding signal (z-score within array); higher = stronger binding
# Details in all cases: glycan notation: IUPAC condensed, linker removed
# [1] = target: Fuc(a1-2)Gal(b1-3)GlcNAc(b1-2)Man(a1-3)[Fuc(a1-2)Gal(b1-3)GlcNAc(b1-2)Man(a1-6)]Man(b1-4)GlcNAc(b1-4)[Fuc(a1-6)]GlcNAc
# Procedure, shortened: (§1)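 The binding signal is a Z-score computed within each array. Data were drawn from 3228 arrays in the Consortium for Functional Glycomics database, restricted to those with a known protein sequence. Scores were averaged over arrays of the same protein sequence at different concentrations or buffers, and over linkers, and negative values can be taken as non-binding.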
# [2] = target: Fuc(a1-2)Gal(b1-3)[Fuc(a1-4)]GlcNAc
# Procedure, shortened: as §1
# [3] = target: Fuc(a1-2)Gal(b1-3)[Fuc(a1-4)]GlcNAc(b1-2)Man(a1-3)[Fuc(a1-2)Gal(b1-3)[Fuc(a1-4)]GlcNAc(b1-2)Man(a1-3)]Man(b1-4)GlcNAc(b1-4)GlcNAc
# Procedure, shortened: as §1
# [4] = target: Fuc(a1-2)Gal(b1-3)[Fuc(a1-4)]GlcNAc(b1-2)Man(a1-3)[Fuc(a1-2)Gal(b1-3)[Fuc(a1-4)]GlcNAc(b1-2)Man(a1-6)]Man(b1-4)GlcNAc(b1-4)[Fuc(a1-6)]GlcNAc(b1-4)[Fuc(a1-6)]GlcNAc
# Procedure, shortened: as §1
# [5] = target: Fuc(a1-2)Gal(b1-4)GlcNAc(b1-2)Man(a1-3)[Fuc(a1-2)Gal(b1-4)GlcNAc(b1-2)Man(a1-6)]Man(b1-4)GlcNAc(b1-4)[Fuc(a1-6)]GlcNAc
# Procedure, shortened: as §1
# [6] = target: Fuc(a1-2)Gal(b1-4)GlcNAc(b1-3)Gal(b1-4)GlcNAc(b1-2)Man(a1-3)[Fuc(a1-2)Gal(b1-4)GlcNAc(b1-3)Gal(b1-4)GlcNAc(b1-2)Man(a1-6)]Man(b1-4)GlcNAc(b1-4)GlcNAc
# Procedure, shortened: as §1
# [7] = target: Fuc(a1-2)Gal(b1-4)[Fuc(a1-3)]GlcNAc
# Procedure, shortened: as §1
# [8] = target: Fuc(a1-2)Gal3S(b1-4)GlcNAc
# Procedure, shortened: as §1
# [9] = target: Fuc(a1-2)Gal6S(b1-3)GlcNAc6S
# Procedure, shortened: as §1
# [10] = target: Fuc(a1-2)Gal6S(b1-4)Glc6S
# Procedure, shortened: as §1
# [11] = target: Fuc(a1-2)[GalNAc(a1-3)]Gal(b1-3)GalNAc(a1-3)[Fuc(a1-2)]Gal(b1-4)GlcNAc
# Procedure, shortened: as §1
# [12] = target: Fuc(a1-2)[GalNAc(a1-3)]Gal(b1-3)GalNAc(b1-3)Gal(a1-4)Gal(b1-4)Glc
# Procedure, shortened: as §1
# [13] = target: Fuc(a1-3)[Gal(b1-4)]GlcNAc(b1-6)GalNAc
# Procedure, shortened: as §1
# [14] = target: Fuc(a1-3)[Gal(b1-4)]GlcNAc6S
# Procedure, shortened: as §1
# [15] = target: Gal(a1-2)Gal
# Procedure, shortened: as §1
# [16] = target: Gal(a1-3)Gal(b1-3)GlcNAc(b1-2)Man(a1-3)[Gal(a1-3)Gal(b1-3)GlcNAc(b1-2)Man(a1-6)]Man(b1-4)GlcNAc(b1-4)GlcNAc
# Procedure, shortened: as §1
# [17] = target: Gal(a1-3)Gal(b1-3)GlcNAc(b1-6)GalNAc
# Procedure, shortened: as §1
# [18] = target: Gal(a1-3)Gal(b1-4)[Fuc(a1-3)]GlcNAc(b1-2)Man(a1-3)[Gal(a1-3)Gal(b1-4)[Fuc(a1-3)]GlcNAc(b1-2)Man(a1-6)]Man(b1-4)GlcNAc(b1-4)GlcNAc
# Procedure, shortened: as §1
# [19] = target: Gal(a1-4)Gal(b1-3)GlcNAc(b1-2)Man(a1-3)[Gal(a1-4)Gal(b1-3)GlcNAc(b1-2)Man(a1-6)]Man(b1-4)GlcNAc(b1-4)GlcNAc
# Procedure, shortened: as §1
# [20] = target: Gal(a1-4)Gal(b1-4)GlcNAc(b1-3)Gal(b1-4)Glc
# Procedure, shortened: as §1
# [21] = target: Gal(b1-3)[Fuc(a1-4)]GlcNAc(b1-2)Man(a1-3)[Gal(b1-3)[Fuc(a1-4)]GlcNAc(b1-2)Man(a1-6)]Man(b1-4)GlcNAc(b1-4)[Fuc(a1-6)]GlcNAc
# Procedure, shortened: as §1
# [22] = target: Gal(b1-3)[Neu5Ac(b2-6)]GalNAc
# Procedure, shortened: as §1
# [23] = target: Gal(b1-4)GlcNAc(b1-2)Man(a1-3)[Gal(b1-4)GlcNAc(b1-2)Man(a1-6)][GlcNAc(b1-4)]Man(b1-4)GlcNAc(b1-4)[Fuc(a1-6)]GlcNAc
# Procedure, shortened: as §1
# [24] = target: Gal(b1-4)GlcNAc(b1-2)[Gal(b1-4)GlcNAc(b1-6)]Man(a1-6)[Gal(b1-4)GlcNAc(b1-2)Man(a1-3)]Man(b1-4)GlcNAc(b1-4)GlcNAc
# Procedure, shortened: as §1
# [25] = target: Gal(b1-4)GlcNAc(b1-3)Gal(b1-3)GalNAc
# Procedure, shortened: as §1
# [26] = target: Gal3S(b1-4)Glc6S
# Procedure, shortened: as §1
# [27] = target: Gal3S6S(b1-4)GlcNAc6S
# Procedure, shortened: as §1
# [28] = target: GalNAc(b1-4)Gal(b1-4)Glc
# Procedure, shortened: as §1
# [29] = target: GalNAc(b1-4)GlcNAc(b1-2)Man(a1-3)[GalNAc(b1-4)GlcNAc(b1-2)Man(a1-6)]Man(b1-4)GlcNAc(b1-4)GlcNAc
# Procedure, shortened: as §1
# [30] = target: Glc(a1-6)Glc(a1-6)Glc(a1-6)Glc
# Procedure, shortened: as §1
# [31] = target: GlcNAc(a1-4)Gal(b1-4)GlcNAc(b1-3)Gal(b1-4)[Fuc(a1-3)]GlcNAc(b1-3)Gal(b1-4)[Fuc(a1-3)]GlcNAc
# Procedure, shortened: as §1
# [32] = target: GlcNAc(b1-2)Gal(b1-3)GalNAc
# Procedure, shortened: as §1
# [33] = target: GlcNAc(b1-2)[GlcNAc(b1-4)]Man(a1-3)[GlcNAc(b1-4)][GlcNAc(b1-2)[GlcNAc(b1-6)]Man(a1-6)]Man(b1-4)GlcNAc(b1-4)GlcNAc
# Procedure, shortened: as §1
# [34] = target: GlcNAc(b1-3)Gal(b1-4)GlcNAc(b1-3)Gal(b1-4)GlcNAc(b1-3)Gal(b1-4)GlcNAc(b1-2)[GlcNAc(b1-3)Gal(b1-4)GlcNAc(b1-3)Gal(b1-4)GlcNAc(b1-3)Gal(b1-4)GlcNAc(b1-6)]Man(a1-6)[GlcNAc(b1-3)Gal(b1-4)GlcNAc(b1-3)Gal(b1-4)GlcNAc(b1-3)Gal(b1-4)GlcNAc(b1-2)Man(a1-3)]Man(b1-4)GlcNAc(b1-4)[Fuc(a1-6)]GlcNAc
# Procedure, shortened: as §1
# [35] = target: GlcNAc(b1-3)Gal(b1-4)GlcNAc(b1-3)Gal(b1-4)GlcNAc(b1-3)Gal(b1-4)GlcNAc(b1-3)Gal(b1-4)GlcNAc(b1-2)[GlcNAc(b1-3)Gal(b1-4)GlcNAc(b1-3)Gal(b1-4)GlcNAc(b1-3)Gal(b1-4)GlcNAc(b1-3)Gal(b1-4)GlcNAc(b1-6)]Man(a1-6)[GlcNAc(b1-3)Gal(b1-4)GlcNAc(b1-3)Gal(b1-4)GlcNAc(b1-3)Gal(b1-4)GlcNAc(b1-3)Gal(b1-4)GlcNAc(b1-2)Man(a1-3)]Man(b1-4)GlcNAc(b1-4)[Fuc(a1-6)]GlcNAc
# Procedure, shortened: as §1
# [36] = target: GlcNAc(b1-4)GlcNAc(b1-4)GlcNAc(b1-4)GlcNAc(b1-4)GlcNAc
# Procedure, shortened: as §1
# [37] = target: GlcNAc(b1-4)GlcNAc(b1-4)GlcNAc(b1-4)GlcNAc(b1-4)GlcNAc(b1-4)GlcNAc
# Procedure, shortened: as §1
# [38] = target: Neu5Ac(a2-3)Gal(b1-3)GlcNAc(b1-2)[Neu5Ac(a2-3)Gal(b1-3)GlcNAc(b1-4)]Man(a1-6)[Neu5Ac(a2-3)Gal(b1-3)GlcNAc(b1-2)Man(a1-3)]Man(b1-4)GlcNAc(b1-4)GlcNAc
# Procedure, shortened: as §1
# [39] = target: Neu5Ac(a2-3)Gal(b1-3)GlcNAc(b1-6)GalNAc
# Procedure, shortened: as §1
# [40] = target: Neu5Ac(a2-3)Gal(b1-4)GlcNAc(b1-2)Man(a1-3)[Neu5Ac(a2-6)Gal(b1-4)GlcNAc(b1-2)Man(a1-6)]Man(b1-4)GlcNAc(b1-4)GlcNAc
# Procedure, shortened: as §1
# [41] = target: Neu5Ac(a2-3)Gal(b1-4)[Fuc(a1-3)]GlcNAc(b1-6)[Gal(b1-3)]GalNAc
# Procedure, shortened: as §1
# [42] = target: Neu5Ac(a2-3)Gal6S(b1-4)GlcNAc
# Procedure, shortened: as §1
# [43] = target: Neu5Ac(a2-6)Gal(b1-4)GlcNAc(b1-2)Man(a1-3)[Neu5Ac(a2-6)Gal(b1-4)GlcNAc(b1-2)Man(a1-6)]Man(b1-4)GlcNAc(b1-4)GlcNAc
# Procedure, shortened: as §1
# [44] = target: Neu5Ac(a2-6)Gal(b1-4)GlcNAc(b1-2)Man(a1-3)[Neu5Ac(a2-6)Gal(b1-4)GlcNAc(b1-2)Man(a1-6)]Man(b1-4)GlcNAc(b1-4)[Fuc(a1-6)]GlcNAc
# Procedure, shortened: as §1
# [45] = target: Neu5Ac(a2-6)GalNAc(b1-4)GlcNAc6S
# Procedure, shortened: as §1
# [46] = target: Neu5Ac(a2-8)Neu5Ac(a2-3)Gal(b1-3)GalNAc(b1-4)[Neu5Ac(a2-3)]Gal(b1-4)Glc
# Procedure, shortened: as §1
# [47] = target: Neu5Ac(a2-8)Neu5Ac(a2-3)[GalNAc(b1-4)]Gal(b1-4)Glc
# Procedure, shortened: as §1
# [48] = target: Neu5Ac(a2-8)Neu5Ac(a2-8)Neu5Ac(a2-3)[Gal(b1-3)GalNAc(b1-4)]Gal(b1-4)Glc
# Procedure, shortened: as §1
# [49] = target: Neu5Ac(a2-8)Neu5Ac(a2-8)Neu5Ac(a2-8)Neu5Ac(a2-3)[GalNAc(b1-4)]Gal(b1-4)Glc
# Procedure, shortened: as §1
# [50] = target: Neu5Ac(a2-8)Neu5Gc(a2-3)Gal(b1-4)GlcNAc
# Procedure, shortened: as §1
binder,measurement,setting,value
B1,glycan array binding signal (z-score),[1],0.026
same,glycan array binding signal (z-score),[2],-0.076
same,glycan array binding signal (z-score),[3],0.285
same,glycan array binding signal (z-score),[4],0.251
same,glycan array binding signal (z-score),[5],0.206
same,glycan array binding signal (z-score),[6],0.006
same,glycan array binding signal (z-score),[7],-0.07
same,glycan array binding signal (z-score),[8],-0.06
same,glycan array binding signal (z-score),[9],1.74
same,glycan array binding signal (z-score),[10],0.205
same,glycan array binding signal (z-score),[11],22.9
same,glycan array binding signal (z-score),[12],8.04
same,glycan array binding signal (z-score),[13],0.242
same,glycan array binding signal (z-score),[14],-0.107
same,glycan array binding signal (z-score),[15],0.002
same,glycan array binding signal (z-score),[16],0.031
same,glycan array binding signal (z-score),[17],-0.107
same,glycan array binding signal (z-score),[18],0.644
same,glycan array binding signal (z-score),[19],-0.007
same,glycan array binding signal (z-score),[20],-0.098
same,glycan array binding signal (z-score),[21],0.357
same,glycan array binding signal (z-score),[22],-0.096
same,glycan array binding signal (z-score),[23],-0.009
same,glycan array binding signal (z-score),[24],-0.08
same,glycan array binding signal (z-score),[25],-0.11
same,glycan array binding signal (z-score),[26],-0.088
same,glycan array binding signal (z-score),[27],-0.045
same,glycan array binding signal (z-score),[28],-0.096
same,glycan array binding signal (z-score),[29],-0.075
same,glycan array binding signal (z-score),[30],-0.081
same,glycan array binding signal (z-score),[31],0.075
same,glycan array binding signal (z-score),[32],-0.094
same,glycan array binding signal (z-score),[33],-0.071
same,glycan array binding signal (z-score),[34],-0.048
same,glycan array binding signal (z-score),[35],-0.029
same,glycan array binding signal (z-score),[36],-0.126
same,glycan array binding signal (z-score),[37],-0.102
same,glycan array binding signal (z-score),[38],0.068
same,glycan array binding signal (z-score),[39],-0.047
same,glycan array binding signal (z-score),[40],-0.118
same,glycan array binding signal (z-score),[41],-0.025
same,glycan array binding signal (z-score),[42],-0.047
same,glycan array binding signal (z-score),[43],-0.079
same,glycan array binding signal (z-score),[44],-0.088
same,glycan array binding signal (z-score),[45],-0.012
same,glycan array binding signal (z-score),[46],-0.107
same,glycan array binding signal (z-score),[47],-0.086
same,glycan array binding signal (z-score),[48],-0.094
same,glycan array binding signal (z-score),[49],-0.107
same,glycan array binding signal (z-score),[50],-0.042
